Results on four compounds are retold here after PubChem BioAssay (EPA / NIEHS).

The source made the active and inactive calls. The calls were made as follows: active = hit-call score of the fitted dose curve at least 0.9, where 1 is the maximum; inactive = score below 0.9.

Common to all, as to conditions: mRNA level, 48 h; actives raise or lower the signal
Read-out in test [1]: Insulin Like Growth Factor 1 (IGF1), IGF1 (gene 3479)
The test can be described thus: LTEA_HepaRG_IGF1: Life Technologies and Expression Analysis (LTEA) Assay for Insulin Like Growth Factor 1 (IGF1) using HepaRG (AID 2283506). The gist of the method:
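Differentiated HepaRG cells in serum-free induction medium, exposed 48 h in duplicate to 8 half-log concentrations up to 100 uM in 0.5% DMSO. IGF1 mRNA by Fluidigm qRT-PCR, normalised to ACTB, GAPDH and POLR2A.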

Read-out in test [2]: Insulin-like growth factor-binding protein 1 (IGFBP1), IGFBP1 (gene 3484)
The test is described as follows: LTEA_HepaRG_IGFBP1: Life Technologies and Expression Analysis (LTEA) Assay for Insulin-like growth factor-binding protein 1 (IGFBP1) using HepaRG (AID 2283508). The method in brief: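 HepaRG cells, plated 48 h then switched to serum-free induction medium, exposed in duplicate for 48 h to 8-point half-log series from 100 uM in 0.5% DMSO. mRNA measured by qRT-PCR, normalized to ACTB/GAPDH/POLR2A; bidirectional fit versus DMSO.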

Read-out in test [3]: Interleukin 6 (IL6), IL6 (gene 3569)
The test can be described thus: LTEA_HepaRG_IL6: Life Technologies and Expression Analysis (LTEA) Assay for Interleukin 6 (IL6) using HepaRG (AID 2283509). The gist of the method: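 HepaRG cells exposed in duplicate for 48 h to eight half-log concentrations, top 100 uM, in 0.5% DMSO serum-free induction medium. mRNA measured by qRT-PCR, normalized to ACTB, GAPDH and POLR2A. Bidirectional fit versus DMSO.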

Read-out in test [4]: Interleukin 6 Receptor (IL6R), IL6R (gene 3570)
The test can be described thus: LTEA_HepaRG_IL6R: Life Technologies and Expression Analysis (LTEA) Assay for Interleukin 6 Receptor (IL6R) using HepaRG (AID 2283510). The gist of the method: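 Differentiated HepaRG cells, plated 48 h, then exposed in duplicate for 48 h in serum-free induction medium to 8 half-log concentrations (top 100 uM, 0.5% DMSO). IL6R mRNA measured by TaqMan qRT-PCR, normalized to ACTB/GAPDH/POLR2A; bidirectional fit vs DMSO.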

Read-out in test [5]: Potassium channel subfamily K member 1 (KCNK1), KCNK1 (gene 3775)
The test is described as follows: LTEA_HepaRG_KCNK1: Life Technologies and Expression Analysis (LTEA) Assay for Potassium channel subfamily K member 1 (KCNK1) using HepaRG (AID 2283511). The gist of the method:
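Differentiated HepaRG cells, 48 h exposure in serum-free induction medium with 0.5% DMSO; 8 concentrations, half-log from 100 uM, duplicate. KCNK1 mRNA by qRT-PCR, normalized to ACTB, GAPDH, POLR2A; bidirectional fit vs DMSO.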

Read-out in test [6]: JUN Transcription Factor, JUN (gene 3725)
The test is described as follows: LTEA_HepaRG_JUN: Life Technologies and Expression Analysis (LTEA) Assay for JUN Transcription Factor using HepaRG (AID 2283513). The gist of the method: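 HepaRG cells, 48 h post-plating, exposed 48 h in serum-free induction medium to 8-point half-log series (top 100 uM, 0.5% DMSO), duplicate; mRNA by qRT-PCR (TaqMan, Fluidigm), normalized to ACTB/GAPDH/POLR2A; bidirectional fit vs DMSO.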

Read-out in test [7]: Lipase C (LIPC), LIPC (gene 3990)
The test can be described thus: LTEA_HepaRG_LIPC: Life Technologies and Expression Analysis (LTEA) Assay for Lipase C (LIPC) using HepaRG (AID 2283514). The gist of the method:
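HepaRG cells, 48 h after plating, treated in duplicate for 48 h in serum-free induction medium over 8 half-log concentrations from 100 uM, 0.5% DMSO. LIPC mRNA by TaqMan qRT-PCR normalized to ACTB/GAPDH/POLR2A; bidirectional fit versus DMSO.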

Read-out in test [8]: Lipoprotein lipase (LPL), LPL (gene 4023)
The test can be described thus: LTEA_HepaRG_LPL: Life Technologies and Expression Analysis (LTEA) Assay for Lipoprotein lipase (LPL) using HepaRG (AID 2283515). The gist of the method:
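Differentiated HepaRG cells, plated 48 h, then exposed 48 h in serum-free induction medium to 8 concentrations (top 100 uM, half-log steps) in 0.5% DMSO, duplicate. LPL mRNA measured by qRT-PCR, normalized to ACTB, GAPDH and POLR2A.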

Read-out in test [9]: matrix metalloproteinase-10 (MMP10), MMP10 (gene 4319)
The test is described as follows: LTEA_HepaRG_MMP10: Life Technologies and Expression Analysis (LTEA) Assay for matrix metalloproteinase-10 (MMP10) using HepaRG (AID 2283517). The method in brief:
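Differentiated HepaRG cells in serum-free induction medium exposed 48 h in duplicate to 8-point half-log series up to 100 uM in 0.5% DMSO. mRNA quantified by qRT-PCR, normalised to ACTB, GAPDH, POLR2A; bidirectional fit versus DMSO.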

Read-out in test [10]: matrix metalloproteinase-3 (MMP3), MMP3 (gene 4314)
The test is described as follows: LTEA_HepaRG_MMP3: Life Technologies and Expression Analysis (LTEA) Assay for matrix metalloproteinase-3 (MMP3) using HepaRG (AID 2283519). The method in brief: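 HepaRG cells (~100,000/well) in serum-free induction medium were dosed in duplicate for 48 h with an 8-point half-log series from 100 uM, 0.5% DMSO. MMP3 mRNA was quantified by Fluidigm TaqMan qRT-PCR, normalized to three housekeeping genes.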

Read-out in test [11]: Paternally Expressed 10 (PEG10), PEG10 (gene 23089)
The test can be described thus: LTEA_HepaRG_PEG10: Life Technologies and Expression Analysis (LTEA) Assay for Paternally Expressed 10 (PEG10) using HepaRG (AID 2283520). The method in brief: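 Differentiated HepaRG cells exposed 48 h in serum-free induction medium to eight half-log concentrations topping at 100 uM, 0.5% DMSO, in duplicate. PEG10 mRNA quantified by TaqMan qRT-PCR, normalized to ACTB, GAPDH and POLR2A; bidirectional fit versus DMSO.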

Read-out in test [12]: Protein phosphatase 2A (PPP2R4), PTPA (gene 5524)
The test is described as follows: LTEA_HepaRG_PPP2R4: Life Technologies and Expression Analysis (LTEA) Assay for Protein phosphatase 2A (PPP2R4) using HepaRG (AID 2283522). The gist of the method:
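Differentiated human HepaRG cells in serum-free induction medium were exposed 48 h to 8 concentrations (top 100 µM, half-log steps, duplicate) in 0.5% DMSO. PPP2R4 mRNA was measured by TaqMan qRT-PCR, normalised to ACTB, GAPDH and POLR2A, and fitted bidirectionally versus DMSO.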

Read-out in test [13]: Phosphatase and tensin (PTEN), PTEN (gene 5728)
The test is described as follows: LTEA_HepaRG_PTEN: Life Technologies and Expression Analysis (LTEA) Assay for Phosphatase and tensin (PTEN) using HepaRG (AID 2283523). The method in brief: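 HepaRG cells, 48 h after plating, exposed in duplicate for 48 h in serum-free induction medium to 8 half-log concentrations up to 100 uM (0.5% DMSO). PTEN mRNA by qRT-PCR, normalized to ACTB, GAPDH, POLR2A; bidirectional fit versus DMSO.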

Read-out in test [14]: solute carrier (SLC22A1), SLC22A1 (gene 6580)
The test can be described thus: LTEA_HepaRG_SLC22A1: Life Technologies and Expression Analysis (LTEA) Assay for solute carrier (SLC22A1) using HepaRG (AID 2283524). The method in brief: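 Differentiated human HepaRG cells in serum-free induction medium, exposed 48 h in duplicate to 8-point half-log series from 100 µM top in 0.5% DMSO. SLC22A1 mRNA by TaqMan qRT-PCR normalized to ACTB, GAPDH, POLR2A; bidirectional fit versus DMSO.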

Read-out in test [15]: Pyruvate Dehydrogenase Kinase 4 (PDK4), PDK4 (gene 5166)
The test can be described thus: LTEA_HepaRG_PDK4: Life Technologies and Expression Analysis (LTEA) Assay for Pyruvate Dehydrogenase Kinase 4 (PDK4) using HepaRG (AID 2283525). The gist of the method:
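HepaRG cells plated 48 h, then switched to serum-free induction medium and exposed in duplicate for 48 h to 8 half-log concentrations from 100 uM in 0.5% DMSO. PDK4 mRNA measured by qRT-PCR, normalized to ACTB, GAPDH and POLR2A; bidirectional fit versus DMSO.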

Read-out in test [16]: Intercellular Adhesion Molecule 1 (ICAM1), ICAM1 (gene 3383)
The test can be described thus: LTEA_HepaRG_ICAM1: Life Technologies and Expression Analysis (LTEA) Assay for Intercellular Adhesion Molecule 1 (ICAM1) using HepaRG (AID 2283507). The gist of the method:
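Differentiated human HepaRG cells in serum-free induction medium exposed 48 h in duplicate to 8 half-log concentrations (top 100 uM, 0.5% DMSO). ICAM1 mRNA quantified by TaqMan qRT-PCR, normalized to ACTB, GAPDH and POLR2A; bidirectional fitting versus DMSO.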

Read-out in test [17]: MicroRNA 122 (MIR122), gene 406906
The test can be described thus: LTEA_HepaRG_MIR122: Life Technologies and Expression Analysis (LTEA) Assay for MicroRNA 122 (MIR122) using HepaRG (AID 2283516). Also: the transcript read is the microRNA miR-122. The method in brief: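 Differentiated human HepaRG cells in serum-free induction medium exposed 48 h to 8 half-log concentrations from 100 uM in 0.5% DMSO, duplicate. MIR122 quantified by Fluidigm TaqMan qRT-PCR, normalised to ACTB, GAPDH, POLR2A; fold change fitted bidirectionally versus DMSO.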

Read-out in another test: MYC, MYC (gene 4609)
The test is described as follows: LTEA_HepaRG_MYC: Life Technologies and Expression Analysis (LTEA) Assay for MYC using HepaRG (AID 2283518). The gist of the method:
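Differentiated HepaRG cells exposed 48 h in serum-free induction medium to 8 concentrations (top 100 uM, half-log steps; 0.5% DMSO), duplicate. MYC mRNA measured by Fluidigm qRT-PCR, normalized to ACTB, GAPDH, POLR2A; bidirectional fit versus DMSO.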

Read-out in test [18]: Keratin 19 (KRT19), KRT19 (gene 3880)
The test can be described thus: LTEA_HepaRG_KRT19: Life Technologies and Expression Analysis (LTEA) Assay for Keratin 19 (KRT19) using HepaRG (AID 2283512). The method in brief: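 Differentiated HepaRG cells in serum-free induction medium, exposed 48 h in duplicate to 8 half-log concentrations up to 100 uM in 0.5% DMSO. KRT19 mRNA by qRT-PCR, normalized to ACTB, GAPDH, POLR2A; bidirectional fit vs DMSO.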

Read-out in test [19]: Nuclear factor NF-kappa-B p105 subunit (Homo sapiens) (UniProt P19838)
The test can be described thus: LTEA_HepaRG_NFKB1: Life Technologies and Expression Analysis (LTEA) Assay for Nuclear Factor Kappa B Subunit 1 (NFKB1) using HepaRG (AID 2283521).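 Also: TaqMan qRT-PCR transcript normalised to ACTB GAPDH and POLR2A housekeeping genes.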 The gist of the method: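 NFKB1 transcript was measured by TaqMan qRT-PCR on Fluidigm arrays, normalised to three housekeeping genes and fitted in both directions against 0.5% DMSO. HepaRG cells were dosed in duplicate for 48 h in serum-free induction medium, eight half-log steps from 100 uM.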

Chain of Nuclear factor NF-kappa-B p105 subunit (Homo sapiens) (P19838 whole entry, looked up): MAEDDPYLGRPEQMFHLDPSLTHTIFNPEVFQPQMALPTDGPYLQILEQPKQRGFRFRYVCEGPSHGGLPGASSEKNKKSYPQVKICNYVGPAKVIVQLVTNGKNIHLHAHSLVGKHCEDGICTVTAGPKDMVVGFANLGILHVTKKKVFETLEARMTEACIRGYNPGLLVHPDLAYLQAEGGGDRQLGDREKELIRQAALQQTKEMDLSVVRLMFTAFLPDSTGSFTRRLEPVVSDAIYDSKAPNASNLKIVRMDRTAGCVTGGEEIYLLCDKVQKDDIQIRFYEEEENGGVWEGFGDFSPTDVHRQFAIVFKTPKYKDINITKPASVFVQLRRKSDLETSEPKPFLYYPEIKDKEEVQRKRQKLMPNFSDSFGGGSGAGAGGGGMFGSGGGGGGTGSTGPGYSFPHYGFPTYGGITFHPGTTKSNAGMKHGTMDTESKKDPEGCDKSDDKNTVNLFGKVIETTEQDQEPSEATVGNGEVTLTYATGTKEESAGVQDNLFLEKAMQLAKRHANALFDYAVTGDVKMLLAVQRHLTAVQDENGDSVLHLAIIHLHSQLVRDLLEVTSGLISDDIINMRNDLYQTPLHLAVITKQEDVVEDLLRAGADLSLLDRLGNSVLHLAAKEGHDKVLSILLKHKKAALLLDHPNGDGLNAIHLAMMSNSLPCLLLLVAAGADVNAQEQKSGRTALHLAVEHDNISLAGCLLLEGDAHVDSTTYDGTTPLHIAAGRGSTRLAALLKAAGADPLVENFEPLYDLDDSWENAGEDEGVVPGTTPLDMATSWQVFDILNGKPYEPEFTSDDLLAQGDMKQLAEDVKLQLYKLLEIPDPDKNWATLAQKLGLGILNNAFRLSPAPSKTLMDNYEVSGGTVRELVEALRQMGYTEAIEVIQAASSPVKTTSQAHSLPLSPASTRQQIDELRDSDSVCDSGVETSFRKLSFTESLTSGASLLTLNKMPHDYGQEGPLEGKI

Broadly, the AC50 is the midpoint of the concentration-response curve, whichever way the signal moves. `CCCOC(=O)c1cc(O)c(O)c(O)c1`: the values for the half-maximal activity concentration (AC50) in [1] and in [15] were 11.4 µM (active) and 31.4 µM (active), respectively. Also, the outcome in [2], in test [3], in test [4], in [5], in [6] and in test [7] was inactive. Besides, the outcome in [8], in [9], in test [10], in [11], in test [12] and in [13] was inactive. Further, the compound was called inactive in [14].
On to `O=C1O[C@H]([C@@H](O)CO)C(O)=C1O`, for which the result in [1], in [16], in [2], in test [3], in test [4] and in [5] was inactive. Also, the outcome in [7] was “inactive”; in test [8] it was “inactive”; in test [17] it was “inactive”; in test [9] it was “inactive”; in the test with MYC, MYC (gene 4609) it was “inactive”; in test [11], “inactive”. Moreover, the outcome in [12], in test [13], in test [14] and in test [15] was inactive.
In the case of `Cc1ccc2oc(CN(Cc3ccccc3)C(=O)Nc3c(F)cc(F)cc3F)c(-c3ccc(Cl)cc3)c2c1`, the AC50 in test [1] is 30.2 µM (active); in test [2], 70.8 µM (active); in test [7] it was 44.2 µM (active); in test [8], 56.4 µM (active); in the test with MYC, MYC (gene 4609), 44.2 µM (active); in test [14], 44.2 µM (active). The outcome in [16], in test [3], in [4], in test [5], in [18] and in test [6] was inactive. The compound was called inactive in [17], in test [9], in test [11], in test [19], in test [12] and in test [13]. In addition, the compound was called inactive in [15].
With `O=C(O)c1ccccc1-n1cc(C(=O)O)c(=O)c2cc(Nc3c(F)cc(F)cc3Cl)c(Cl)cc21`, the compound was called inactive in [1], in test [16], in test [2], in [3], in [4] and in [5]. The compound was called inactive in [18], in [6], in [7], in test [8], in test [9] and in test [10]. Besides, the compound was classed as inactive in [19], in [12], in test [13], in test [14] and in test [15]. Besides, the AC50 in [11] is 21.1 µM (active).
